# High-throughput results deposited in PubChem by National Center for Advancing Translational Sciences (NCATS).
# Pf growth 96h: P. falciparum growth inhibition at 96 hour, primary screen for plastid delayed-death inhibitors; P. falciparum luciferase reporter growth, 96 h; 320,000 compounds, 6.9% hits; AID 504834; Potency, µM (doses to about 28.7 µM), usual class: inhibitors
#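 Compounds incubated with erythrocytes infected by luciferase-expressing P. falciparum (2% hematocrit, 0.05% parasitemia final) for 96 hours, 37 C in 5% CO2. Growth inhibition scored as decreased luciferase luminescence.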
# Pf growth 48h: P. falciparum growth inhibition at 48 hours (one generation); P. falciparum luciferase growth in erythrocytes, 48 h; Potency, µM (highest dose often 28.7 µM), usual class: inhibitors; 310,000 compounds, 5.9% hits; AID 504832
#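 Firefly luciferase activity from engineered P. falciparum reports growth; inhibitors lower the luminescent signal. Cultures contained 2% hematocrit erythrocytes at 0.1% final parasitemia.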
# Shiga toxin inh: inhibitors of Shiga toxin in Vero cells; 290,000 compounds, 9.2% hits; Vero cells, Shiga toxin protein synthesis inhibition reporter; AID 2315; inhibition, % at 38.7 µM; in the data active = inhibition mostly above about 28%, no sharp cut-off; inactive = mostly below about 43%
# NS1 inh: inhibitors of influenza NS1 protein function; Potency, µM (doses to about 46.1 µM); 270,000 compounds, 0.4% hits; AID 2326; calls by dose curve; also: actives are rising curves; nearly all actives have a fitted effect of over 50% in size
#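 OD600 was taken as the measure of yeast growth restored by compound in an NS1-expressing S. cerevisiae strain. Cells had been washed out of glucose medium and diluted 1:100 into galactose -URA medium, pH 6.0.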
# CHX counter: counter-screen for Shiga toxin inhibitors: cycloheximide protein synthesis inhibition | cell reporter, cycloheximide protein synthesis inhibition counterscreen | max response, % | 300,000 compounds, 12% hits; in the data active = max response mostly above about 13%, no sharp cut-off; inactive = mostly below about 14%; also: read at 38.3 µM for the half of the compounds with a filed dose
# Hits are given with their value; n = inactive; u = inconclusive; x = no result shown; + = active, no number. In the library only some 21% were active in any assay of this set; here they are far more common. Unless noted, calls follow the shape of the dose curve; as a rule, active = well fitted inhibition curve with a large enough effect; inconclusive = small, poorly fitted or top-dose-only effect, or another doubt; inactive = no such curve, though single readings can be large or run the other way.
SMILES,Pf growth 96h,Pf growth 48h,Shiga toxin inh,NS1 inh,CHX counter
CCOC(=O)C1=C(C)Nc2sc(C(=O)c3ccc(OC)cc3)c(N)c2C1c1ccc(C(=O)OC)cc1 (stereo not drawn),5.9µM,7.4µM,n,n,n
O=C(c1ccc(S(=O)(=O)N2CCCC2)cc1)N1CCC(CN2C(=O)c3cccc4cccc(c34)C2=O)CC1,1.31µM,11.7µM,n,n,n
CC(=O)N1CCC(=NNc2nc3ccccc3s2)CC1,n,n,91.4,x,45.2
CC(=O)Nc1ccc(OC(=O)N(C)c2ccccc2)cc1,n,n,n,n,n
COc1ccccc1/C=C1\SC(=O)N(CCC(=O)NCCCn2ccnc2)C1=O,u,n,n,n,n
COc1cccc(-c2nc3ccccc3c(=O)o2)c1,x,x,n,n,19
COc1ccc(C(=O)Nc2nc3ccc(S(C)(=O)=O)cc3s2)cc1OC,5.9µM,n,n,x,n
Cc1ccc2c(c1)c(CC(NC(=O)c1ccccc1Oc1ccccc1)C(=O)O)cn2C(=O)OCc1ccccc1 (stereo not drawn),x,x,n,x,n
Cc1ccc(O)c(N=Cc2sc3ccccc3c2Cl)c1,u,u,73,n,45
COc1ccc(NC(=S)N(CCCN2CCCCC2)Cc2cccs2)cc1,12µM,u,n,n,n
CC(C(=O)c1ccc(-c2ccccc2)cc1)[n+]1cccc(NC(=O)c2ccccc2)c1 (stereo not drawn),n,u,n,n,n
COc1cccc(NC(=O)C2CCN(c3ncccn3)CC2)c1,n,n,25.3,n,11.1
O=c1cc(CSc2nnnn2-c2ccccc2)[nH]c2[nH]n(-c3ccccc3)c(=O)c12,x,n,n,u,n
O=C(c1ccccc1)c1ccc2nc(N3CCN(C(=O)c4ccco4)CC3)c3nncn3c2c1,3.29µM,x,n,n,n
O=C(OCc1cc(=O)n2cc(Br)ccc2n1)c1ccc(Cl)c(S(=O)(=O)NCc2ccccc2)c1,u,n,n,n,n
Cc1ccc(S(=O)(=O)Cc2nc3ccccc3c(=O)[nH]2)cc1,n,n,n,n,n
C/C(=N\NC(=O)CCc1ccccc1)C1C(=O)c2ccccc2C1=O,n,n,66.9,n,24.1
O=C(Nc1ccc(-c2nc3ccccc3o2)cc1)c1ccc(N2CCOCC2)c([N+](=O)[O-])c1,u,n,n,n,8.5
CCCS(=O)(=O)n1nc(-c2ccccc2)cc1N,9.28µM,x,n,n,n
CCOC(=O)N1CCN(C(=O)CSc2nc(CC)nc3c2c(=O)n(C)c(=O)n3C)CC1,n,n,n,n,n
CSC1=C(C#N)C(c2sccc2C)CC(=O)N1 (stereo not drawn),n,n,n,n,n
COC(=O)C1=C(c2cccc(OCc3ccccc3)c2)C[C@@H]2CC[C@H]1N2C(=O)NCc1ccc(C(C)(C)C)cc1,u,3.7µM,x,x,x
CC(/C=C/c1ccccc1)=N/NC(=O)c1cnccn1,n,n,32.1,n,26.5
CC(C)c1ccc(OCC(=O)NC2CCCC2)cc1,n,u,63,n,34
COc1ccc(N(Cc2cc3ccccc3[nH]c2=O)S(=O)(=O)c2ccc(C)cc2)cc1,n,n,38.8,n,26.9
SMILES,Pf growth 96h,Pf growth 48h,Shiga toxin inh,NS1 inh,CHX counter
O=C(C1CCN(Cc2ccccc2)CC1)N1CCN(C/C=C/c2ccccc2)CC1,n,n,n,n,n
O=C(COC(=O)CCS(=O)(=O)c1ccc(Cl)cc1)NC1CCCCC1,n,x,n,n,n
N#CCC(=O)N/N=C\c1ccc(OC/C=C/c2ccccc2)cc1,n,n,n,n,27
O=C(Cc1ccc(Cl)cc1)Nc1ccccc1CO,n,n,n,n,n
C=C(C)C1CC=C(CN2CCC(O)CC2)CC1 (stereo not drawn),n,x,n,n,n
O=[N+]([O-])c1ccc(/C=N/Nc2nc(N3CCCC3)nc(N3CCCC3)n2)o1,10µM,x,n,n,n
O=[N+]([O-])c1ccccc1-c1ccc(/C=N/n2cnnc2)o1,n,n,n,n,n
Nc1cccc(-c2nc3ccc(N)cc3s2)c1,n,n,n,n,21.2
CCOC(=O)N(NC(=O)C(O)(CC(C)C)CC(C)C)c1ccccc1,n,n,n,n,n
CCOc1ccccc1NC(=O)CCCNC(=O)c1ccc(Cl)cc1,n,n,n,n,n
C/C(=N\NS(=O)(=O)c1ccccc1)c1ccc2c(c1)OCO2,n,n,n,x,12.4
CC(C)c1ccc(OCC(=O)NC(C)c2ccccc2)cc1 (stereo not drawn),13µM,n,n,n,n
CCOC(=O)C1(Cc2cccc(OC)c2)CCN(Cc2cccn2-c2ccccn2)CC1,u,u,n,n,n
CC1CCN(S(=O)(=O)N2CCC(C(=O)NCc3cccs3)CC2)CC1,x,u,n,u,n
CC1CCN(S(=O)(=O)c2ccc3c(c2)c(=O)c(C(=O)NCc2ccccc2Cl)cn3C)CC1,u,n,n,n,n
CCn1cc([N+](=O)[O-])c(C(=O)NCc2ccc3c(c2)OCO3)n1,u,n,n,n,n
Oc1ccc2c(c1)[C@@]13CCCCC1[C@@H](C2)N(CC1CCC1)CC3 (stereo partly drawn),x,x,n,x,n
COC(=O)C1=C(c2cccc(OCc3ccccc3)c2)C[C@@H]2CC[C@H]1N2C(=O)NCc1cccc(OC)c1,4.1µM,10µM,x,x,x
CCCN1CCN(S(=O)(=O)c2ccc3c(c2)OCCO3)CC1,n,u,n,x,n
O=C(NCCc1ccccc1)C1CCC(CNc2c(N3CCCCC3)c(=O)c2=O)CC1 (stereo not drawn),11.7µM,n,n,n,n
O=C1CS(=O)(=O)c2ccccc2N1,n,n,n,n,n
Cc1cc(N2CCN(C(=O)c3ccco3)CC2)n2nc(C)c(-c3ccc(Cl)cc3)c2n1,4.15µM,n,n,n,n
CCOc1ccc(OCC)c(NC(=O)Nc2ccc3c(c2)N(C)C(=O)CS3)c1,u,u,n,n,n
CCc1ccccc1N1CC(C(=O)Nc2cc(C)on2)CC1=O (stereo not drawn),u,n,n,n,n
COc1ccc(/C=N/N=C2\SC(CC(=O)O)C(=O)N2c2ccccc2)cc1 (stereo not drawn),1.65µM,n,n,n,n
SMILES,Pf growth 96h,Pf growth 48h,Shiga toxin inh,NS1 inh,CHX counter
CCOC(=O)C1(Cc2ccc(OC)cc2)CCN(C(=O)Cn2cnnn2)CC1,1.9µM,n,n,n,n
COc1ccc(-c2cc(=O)c3c(O)c(OC)c(O)cc3o2)cc1,n,n,45.5,n,37.3
CCOc1ccc(-c2ncncc2-c2ccccc2OC)c(O)c1,u,2.9µM,n,n,n
O=C1C(c2ccnc3ccccc23)=C(O)c2ccccc21,u,n,+,n,47
CSCC[C@H](N)C(=O)N[C@@H](CCCN=C(N)N)C(=O)N[C@@H](CC(C)C)C(=O)N[C@@H](Cc1ccccc1)C(=O)N[C@H](C(=O)O)C(C)C,x,x,n,x,n
Cc1ccccc1Oc1nc(-c2ccccn2)nc2ccccc12,0.93µM,1.9µM,46,n,39
c1ccc(Oc2nc(-c3cccnc3)nc3ccccc23)cc1,u,10µM,n,n,n
COc1ccc(-c2ncncc2-c2ccc(OC)c(OC)c2)c(O)c1,n,n,n,n,n
